From PubChem BioAssay come the findings set out here.

Test [1] relates to Human papillomavirus type 1a protein E7 (residues 44-93). The experiment in a line: HPV1a E7 fragment binders on microarrays, primary screen, biochemical, small-molecule microarray, residues 44-93, 635 nm fluorescence (AID 1108).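 Note: E7 fragment applied at 1 µg/mL in TBST for 1 h at 4 C; score combines spot fluorescence with its signal to noise ratio.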 The following applies: small-molecule microarray binding, fluorescence 635 nm; higher = more signal.
Test [2] is described as follows: modulators of HCV replicon luciferase signal, primary screen, HCV replication inhibitor project, Huh7 cells, luciferase reporter (AID 1109).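 Note: huh7 hepatoma cells harbouring a luciferase neomycin HCV replicon reporter; luciferase luminescence as measure of HCV replicon replication; test concentration not given here.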 Particulars: 48 h, higher = more signal. For orientation: In antiviral work, replicon cells carry a viral genome segment that copies itself.
Test [3] concerns the target Left-right determination factor 2 (Homo sapiens) (UniProt O00292). The experiment in a line: LEFTY2 binders on small-molecule microarrays, primary screen, biochemical, small-molecule microarray, 635 nm fluorescence scan (AID 1110). Particulars: LEFTY2 binding, higher = more signal.
The target of test [4] is Calmodulin-1 (Homo sapiens) (UniProt P0DP23). Kind of test: CALM1 binders on microarrays, EGTA buffer, profiling panel, biochemical, small-molecule microarray, Cy5-labelled CALM1 (AID 1111).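 Note: labelled calmodulin applied in Tris saline Tween buffer holding calcium plus EGTA and DTT.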 Particulars: Cy5-CALM1 binding fluorescence, higher = more signal.
Test [5] shares this target. The experiment in a line: calcium-bound CALM1 binders on microarrays, profiling panel, artefact control for SMM control-protein annotation, biochemical, small-molecule microarray, Cy5-labelled CALM1, plus calcium (AID 1112).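 Note: score merges spot fluorescence with signal to noise from triplicate slides.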 Particulars: Cy5-CALM1 binding fluorescence, higher = more signal.
Test [6] can be described thus: small-molecule microarray binders of probe aWnt5a, primary screen, biochemical, biotinylated probe, 635/667 nm fluorescence (AID 1113).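 Note: score merges 667 nm fluorescence intensity with signal-to-noise per printed feature.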 The following applies: higher = more signal.
A short description of test [7]: small-molecule microarray binders of probe aShh, primary screen, biochemical, biotinylated probe, 635/667 nm fluorescence (AID 1114).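 Note: probe is biotin-labelled aShh protein from a stem cell growth factor screen; measures binding of labelled protein to compounds printed on the slide; score merges feature fluorescence at 667 nm with signal-to-noise.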 The following applies: higher = more signal.
Test [8] in a line: small-molecule microarray binders of probe aNog, primary screen, biochemical, biotinylated probe, 635/667 nm fluorescence (AID 1115).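 Note: probe is biotinylated aNog protein used at 0.15 µg/mL for 1 h at 4 C; z-score combines 667 nm fluorescence of each spot with its signal to noise.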 The following applies: higher = more signal.
The target of test [9] is Torsin-1A-interacting protein 1 (Homo sapiens) (UniProt Q5JTV8). Kind of test: LAP1 binders from COS7 cell lysate, primary screen, small-molecule microarray, 635/667 nm fluorescence (AID 1116). Particulars: COS7-hLAP1 lysate binding, 635 nm fluorescence, higher = more signal.
Sequence of Torsin-1A-interacting protein 1 (Homo sapiens) (Q5JTV8 whole entry, looked up): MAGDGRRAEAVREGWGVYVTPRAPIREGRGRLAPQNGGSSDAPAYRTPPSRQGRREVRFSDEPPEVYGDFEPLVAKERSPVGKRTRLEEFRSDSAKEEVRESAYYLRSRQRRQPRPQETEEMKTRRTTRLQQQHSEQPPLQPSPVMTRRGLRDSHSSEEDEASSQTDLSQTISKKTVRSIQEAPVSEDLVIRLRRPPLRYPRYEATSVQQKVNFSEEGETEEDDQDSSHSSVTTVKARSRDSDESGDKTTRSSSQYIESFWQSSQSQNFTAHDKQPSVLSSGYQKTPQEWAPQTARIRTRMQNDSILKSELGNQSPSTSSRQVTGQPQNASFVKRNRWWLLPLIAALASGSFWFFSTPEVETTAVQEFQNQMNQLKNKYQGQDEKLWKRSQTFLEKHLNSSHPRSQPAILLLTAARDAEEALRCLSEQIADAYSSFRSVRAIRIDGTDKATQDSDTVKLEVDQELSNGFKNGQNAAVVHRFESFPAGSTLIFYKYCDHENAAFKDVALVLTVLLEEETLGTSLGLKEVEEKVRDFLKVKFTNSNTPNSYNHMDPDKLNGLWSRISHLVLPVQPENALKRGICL
In test [10] the target is Alpha-bungarotoxin (Bungarus multicinctus) (UniProt P60615). Kind of test: alpha-bungarotoxin binders on microarray, profiling panel, artefact control for SMM control protein annotation, biochemical, small-molecule microarray, Alexa647 label, 635/667 nm fluorescence (AID 1117). The following applies: alpha-BTX-A647 binding fluorescence, higher = more signal.
Sequence of Alpha-bungarotoxin (Bungarus multicinctus) (P60615 whole entry, looked up): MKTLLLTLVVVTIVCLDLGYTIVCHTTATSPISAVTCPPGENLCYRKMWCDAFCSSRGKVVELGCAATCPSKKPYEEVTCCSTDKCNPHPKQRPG

Structures are written as SMILES.

Sequence of Left-right determination factor 2 (Homo sapiens) (O00292 whole entry, looked up): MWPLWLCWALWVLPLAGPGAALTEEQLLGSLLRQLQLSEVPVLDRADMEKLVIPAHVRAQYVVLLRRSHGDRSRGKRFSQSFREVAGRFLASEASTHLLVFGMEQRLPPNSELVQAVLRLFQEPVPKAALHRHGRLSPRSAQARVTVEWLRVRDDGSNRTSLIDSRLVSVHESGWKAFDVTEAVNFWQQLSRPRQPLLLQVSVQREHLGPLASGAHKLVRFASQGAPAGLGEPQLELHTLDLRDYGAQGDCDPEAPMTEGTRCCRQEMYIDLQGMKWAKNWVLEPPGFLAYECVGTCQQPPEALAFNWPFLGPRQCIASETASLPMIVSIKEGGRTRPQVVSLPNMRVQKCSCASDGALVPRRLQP

On to `COC(=O)[C@H](C)NC(=O)CCC1CC(OC(=O)NCCc2ccc(F)cc2)CC2(CCCC(COC(=O)NCC(c3ccccc3)c3ccccc3)O2)O1` (stereo not given in full), for which the composite z-score in test [1] was 1.39; in [3] it was 0.386; in [4] it was 0.084; in test [5], -0.443; in test [6], -0.124; in [7], 0.0062. In addition, the values for the composite z-score in [8], in test [9] and in test [10] were -0.152, 0.516 and 0.853, respectively. The z-score in [2] is -0.375.
On to `O=C1[C@H]2[C@H]3[C@H](O)[C@H](O)CC(=NO[C@@H]4O[C@H](CO)[C@@H](O)[C@H](O)[C@H]4O)[C@@H]3CC[C@H]2C(=O)N1c1ccc(F)cc1F`, for which the composite z-score is 0.343 in [1]; 0.428 in [3]; -0.364 in test [4]; -0.561 in test [5]; -0.12 in [6]; 0.284 in [7]. Besides, the composite z-score in test [8] was -0.349; in [9], 0.467; in [10], 0.161. In [2], the z-score was found to be 0.434.
Consider `C#CCCCON=C1C[C@@H](O)[C@@H](O)[C@@H]2[C@@H]3C(=O)N(c4cccc(Oc5ccccc5)c4)C(=O)[C@@H]3CC[C@@H]12`, for which the composite z-score is 1.3 in test [1]; 0.159 in test [3]; 0.298 in test [4]; -0.285 in [5]; -0.0808 in [6]; -0.0709 in test [7]. For the same molecule, the composite z-score in [8] was -0.183; in [9], 0.0847; in [10], 0.724. Further, the z-score in test [2] was -0.497.
Consider `CCc1cc2c(nc1CC)CCN(CCC(C)=NOC[C@@H](O)[C@H]1O[C@@H]3OC(C)(C)O[C@@H]3[C@H]1O)C2`, for which the composite z-score in test [1] is 0.176; in [3], 0.317; in test [4], 1.68; in test [5] it was 0.0363; in test [6] it was -0.0607; in [7] it was -0.16. The values for the composite z-score in [8], in [9] and in test [10] were -0.238, 0.455 and 0.677, respectively. Moreover, the z-score in test [2] was -1.59.
With `CO[C@H]1COC(=O)[C@H](C)COC(=O)CC=C[C@@H](C)[C@H](OC)COC(=O)CC=C[C@@H]1C`, the composite z-score in test [1] is -0.797; in [3], 1.15; in [4], -0.556; in test [5], -1.28; in test [6], -0.0944; in test [7], -0.0709. Besides, the composite z-score in [8] was -0.158; in [9], -0.0635; in [10], -0.289. In addition, the z-score in test [2] was -0.265.
Regarding `CO[C@@H]1COC(=O)CC=C[C@@H](C)[C@@H]2C=C[C@@H](O)[C@@H](COC(=O)CC=C[C@H]1C)O2`, the composite z-score in [1] is -0.438; in test [3], 1.12; in test [4] it was -1.24; in test [5], -2.11; in test [6], -0.252; in test [7], 0.0756. Moreover, the values for the composite z-score in test [8], in test [9] and in test [10] were -0.444, -0.208 and -0.114, respectively. Besides, the z-score in test [2] stood at 0.464.
Turning to `COCC(=C=CC[C@@H](O)c1ccccc1OCCO)CCO`, the composite z-score was 0.692 in [1]; -0.0632 in test [3]; 0.0775 in test [4]; 0.119 in test [5]; -0.206 in [6]; 0.0796 in [7]. Also, the figures for the composite z-score in test [8], in [9] and in test [10] were -0.333, 0.416 and 0.113, respectively. The molecule also came in with a z-score in [2] of -0.779.
Consider `CCCNC(=O)[C@@H]1c2ccccc2C(=O)N(Cc2ccccc2Cl)[C@H]1c1ccc(CO)cc1`, for which the composite z-score was 1.22 in test [1]; 0.531 in test [3]; 0.936 in test [4]; 0.375 in [5]; -0.0203 in test [6]; -0.0769 in test [7]. Further, the values for the composite z-score in test [8], in test [9] and in [10] were 0.546, 0.598 and 0.726, respectively. In [2], this molecule showed a z-score of -0.656.
With `CCCNC(=O)[C@@H]1c2ccccc2C(=O)N(c2ccc(C)cn2)[C@H]1c1ccc(CO)cc1`, the composite z-score in [1] was -1.05; in test [3] it was -0.181; in test [4] it was -0.769; in test [5] it was -0.462; in [6], -0.238; in [7], -0.0155. Further, the composite z-score in test [8] is -0.434; in test [9], 0.185; in [10], 0.4. This molecule came in with a z-score in test [2] of 0.0924.
Regarding `CO[C@@H]1COC(=O)[C@@H]2CCCN2C(=O)[C@@H](C)COC(=O)[C@H](COCc2ccccc2)NC(=O)CC=C[C@H]1C`, the composite z-score was 0.929 in test [1]; 0.39 in [3]; -0.142 in [4]; -0.713 in [5]; -0.0748 in [6]; 0.0941 in test [7]. The composite z-score was -0.111 in test [8], 0.142 in [9] and 0.199 in [10]. In test [2], this molecule gave a z-score of 0.323.
As for `CC=CC1=C(CO)[C@H](O)[C@H]2O[C@H]2[C@H]1O`, the composite z-score in [1] is 0.598; in test [3], 0.827; in [4], -0.381; in [5], -1.02; in [6] it was -0.0758; in [7], -0.304. The figures for the composite z-score in test [8], in [9] and in [10] were -0.309, -0.134 and -0.0092, respectively. In test [2], this molecule yielded a z-score of -0.956.
For the molecule `CC(CCN1CCc2nc(-c3ccccc3)c(-c3ccccc3)cc2C1)=NO[C@H](C)c1cn([C@@H]2COC[C@H]2O)nn1`, the composite z-score in test [1] is 1.35; in [3], 0.0738; in test [4] it was -0.307; in test [5] it was -0.46; in test [6] it was -0.0685; in test [7] it was -0.0553. The composite z-score in test [8] is -0.025; in test [9], 0.438; in test [10] it was 0.872. The molecule further returned a z-score in [2] of -0.883.
